From PubChem
TROY signal inh – blocks TROY-dependent signaling in reporter cells. Q293 LMP1-TROYcd NF-kB luciferase reporter, 4 h. inhibition, % at 10 µM. 0.98% of 360,000 active;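 active means compounds whose plate-normalised and pattern-corrected inhibition of the luciferase reporter signal at the single screening dose is 50% or more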
HIF-2a block – inhibitors of HIF-2a. 786-0 RCC cells HIF-2a reporter, luciferase luminescence, overnight. AID 624352. 0.72% of 360,000 active. inhibition, % at 18.8 µM;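 active means inhibition of the luminescence signal of 40% or more relative to plate controls, in a single-dose primary screen at 18.75 µM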
KKLEB cytotox – CF airway cell cytotoxicity counter-screen; KKLEB CF airway cells viability, ATPlite luminescence, overnight; hits give low values; cells stimulated with P. aeruginosa culture filtrate; activity change (cytotoxicity), % at 5 µM; AID 602141; 0.36% of 360,000 active;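 active means corrected activity change at or below -50% at 5 µM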
CF NFkB block – inhibitors of cystic fibrosis induced NF-kB | KKLEB NF-kB-GFP reporter, PAF-induced, GFP fluorescence overnight | 0.86% of 360,000 active | inhibition, % at 5 µM;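 active means at least 50% inhibition at 5 µM, scaled per plate between neutral and stimulator controls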;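 further: PAF is a Pseudomonas aeruginosa culture filtrate used as stimulus; plate controls were PAF-stimulated DMSO wells for no effect and unstimulated DMSO wells for full effect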
TWEAK Fn14 block – inhibitors of TWEAK-Fn14 interaction signaling. 2% of 360,000 active. inhibition, % at 10 µM. TWEAK-stimulated Fn14 reporter cells, luciferase luminescence, 8 h; in the data active means inhibition above about 50%
Peg3 promoter – Peg3 promoter activity inhibition | AID 588405 | 1.7% of 360,000 active | HeLa PEG-Prom luciferase reporter, luminescence, overnight | inhibition, % at 20 µM;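 active means inhibition of at least 50% at 20 µM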
Starred values were filed as active, the others as inactive; x = no result shown. Rows were chosen to be rich in hits. Some 4% of all compounds tested hit in one or more screens of this group.

SMILES | TROY signal inh | HIF-2a block | KKLEB cytotox | CF NFkB block | TWEAK Fn14 block | Peg3 promoter
CCCCN1C(=O)C(CC(=O)NCC2CCCCC2)CC(C(=O)N(C(C)C)C(C)C)=C1C (centres undefined) | -10 | 14 | 3 | 1 | -4 | 4
CCOc1ccc(N(CC(=O)NCc2cccc(OC)c2)S(=O)(=O)c2c(C)noc2C)cc1 | 7 | 9 | 6 | 2 | 15 | 0
O=C(Nc1cccc(Cl)c1)c1nc[nH]c1C(=O)NCCCCNC(=O)c1[nH]cnc1C(=O)Nc1cccc(Cl)c1 | -10 | -1 | -6 | -17 | 3 | 7
Cc1csc(NC(=O)CSc2nsc(SCC(=O)Nc3nc(C)cs3)c2C#N)n1 | 57* | -179 | -5 | 13 | 47 | -179
O=C1C=CC(=O)N1Cc1ccncc1 | 2 | 4 | 7 | -23 | 13 | 12
O=C1N=C(N2CCCCC2)S/C1=C\c1ccncc1 | -21 | 14 | -6 | 25 | 1 | -13
CC[C@@H](C)C(C(=O)N1CCN(C(=O)OC(C)(C)C)CC1)n1cc(-c2cn([C@@H](C)C(=O)N3CCN(C(=O)OC(C)(C)C)CC3)nn2)nn1 (some centres undefined) | 55* | 17 | 14 | 13 | -22 | -6
O=C(N/N=C/c1cccnc1)/C(=C\c1cccs1)NC(=O)c1ccccc1 | 9 | 9 | 0 | 2 | -6 | 20
CCn1cc([N+](=O)[O-])c(C(=O)Nc2ccn(Cc3ccccc3F)n2)n1 | 6 | 8 | 6 | 10 | -13 | -1
Cc1ccc2c(c1)N(C(=O)CCC(=O)NCCCN1CCOCC1)CCO2 | 2 | 7 | 8 | -33 | -9 | -10
COc1ccc(-c2nc(-c3ccc4c(c3)OCO4)[nH]c2-c2ccc(OC)cc2)cc1 | 32 | -1 | 1 | -22 | 56* | 20
CC(=O)c1c(C)[nH]c(C(=O)Nc2nc(-c3ccc(-c4ccccc4)cc3)cs2)c1C | 19 | -73 | -27 | 78* | 98* | 103*
CCc1ccc(/C=C/C(=O)c2ccc(S(=O)(=O)N(C)C)cc2)cc1 | -26 | 13 | -12 | 15 | -17 | 54*
O=C(CNC(=O)c1cccc(Br)c1)N/N=C/c1cc(Br)cc(Br)c1O | -5 | 15 | 1 | 16 | 7 | 54*
O=C(OCC(=O)N(CCc1ccccc1)Cc1ccccc1)c1cc(S(=O)(=O)N2CCOCC2)ccc1F | 21 | 17 | 3 | -8 | -16 | 5
O=C(O)c1cc(-c2cccs2)nc2ccc(F)cc12 | -6 | 12 | -2 | 2 | 6 | 11
COc1ccc(C)cc1Nc1nc(N)c2cc(OC)c(OC)cc2n1 | -14 | 8 | -6 | -19 | -19 | 84*
O=S(=O)(Nc1ccc(C(O)(C(F)(F)F)C(F)(F)F)cc1)c1ccc(Cl)c2nonc12 | 10 | 15 | -27 | 45 | 76* | 98*
Nc1ccc2c(c1)C(=O)C(=O)c1ccccc1-2 | 59* | 93* | -96* | 80* | 105* | 100*
CC(Oc1ccc(Cl)cc1Cl)C(=O)Nc1ccc2oc(-c3ccncc3)nc2c1 (centres undefined) | 59* | -23 | 0 | -10 | 54* | 1
Clc1cccc(N2CCN(Cc3nc(-c4ccccc4)no3)CC2)c1 | 0 | -12 | -16 | 18 | -1 | 0
CC(C)C(Cl)=NOC(=O)Nc1ccc(S(N)(=O)=O)cc1 | -17 | 23 | -7 | 41 | 56* | 88*
COc1ccc(CCNc2c3ccccc3nc3ccccc23)cc1OC | -36 | 51* | -17 | -1 | -71 | 73*
CC(=O)OCC(=O)C1(O)CCC2C3CC(F)C4=CC(=O)CCC4(C)C3C(O)CC21C (centres undefined) | 17 | 17 | 13 | 76* | 8 | -9
CCNC(=S)NNC(=O)c1cc(-c2ccc(OCC)cc2)nc2ccccc12 | -3 | -15 | -51* | -5 | 52* | -28
SMILES | TROY signal inh | HIF-2a block | KKLEB cytotox | CF NFkB block | TWEAK Fn14 block | Peg3 promoter
O=C(CSc1c(Cl)cccc1Cl)NC1CCCc2ccccc21 (centres undefined) | 12 | 21 | 16 | -8 | -5 | 14
COc1ccc(C(=O)C(CN2CCCC2)c2ccccc2)cc1 (centres undefined) | -35 | -5 | -58* | 54* | 36 | 104*
CCCCCCCC(=O)Nc1ccc(C(=O)N/N=C/c2cccc([N+](=O)[O-])c2)cc1 | -25 | 8 | -31 | 34 | -59 | 101*
Cn1c(C(=O)Nc2ccccc2)cc2sccc21 | -40 | -242 | 4 | 4 | 12 | -169
CC(=O)NCCc1ccc(C(=O)COC(=O)c2ccc(C)s2)cc1 | -16 | -14 | 4 | -18 | -21 | -57
CCOC(=O)C1=C(C)NC(=O)NC1/C=C/c1ccccc1 (centres undefined) | -4 | 4 | 5 | 16 | -9 | 2
CCC(=O)N1c2ccccc2NC2=C(C(=O)CC(C)(C)C2)C1c1cccnc1 (centres undefined) | 8 | 13 | 8 | -5 | 2 | 8
Cc1ccc(CNC(=O)C2CCC(=O)N2C(C)C)cc1 (centres undefined) | 2 | 19 | -11 | 18 | 13 | 9
CC(=O)Oc1ccc(Cl)cc1CN(C(C)=O)C1CCCCC1 | 18 | 10 | 6 | 46 | 33 | 26
Cc1nnn(C23CC4CC(CC(CC(=O)Nc5ccc(C)c(Cl)c5)(C4)C2)C3)n1 | -21 | 15 | -2 | 21 | -1 | 12
CCOc1ccc(C=NNC(=O)c2ccc(-n3cnnn3)cc2)cc1 | 13 | -13 | 15 | 24 | 56* | 0
Cc1ccc(-c2nc3nc4ccccc4nc3n2Cc2ccco2)cc1 | 74* | -112 | -1 | -3 | 90* | -108
Cn1nc(C(F)(F)F)c(-c2ccc(Br)cc2)c1NC(=O)Nc1ccc(F)cc1F | 30 | 7 | -13 | 31 | 15 | 51*
Cn1ccsc1=NC(=O)c1ccc(S(C)(=O)=O)c([N+](=O)[O-])c1 | -9 | -2 | -22 | 35 | 27 | 78*
COCCNc1ncnc2c1cnn2-c1ccc(Cl)cc1 | -53 | -194 | -3 | 9 | 54* | -255
Cc1cc(O)ccc1N/C=C/c1onc(C)c1[N+](=O)[O-] | 37 | -171 | -52* | 37 | 3 | -234
COc1ccc2nc(C)cc(SCC(=O)N/N=C/c3ccccc3)c2c1 | 19 | 4 | -3 | 25 | 30 | 18
CCOc1ccc(/C=C(\C)C(=O)c2c(C)cc(C)[nH]c2=O)cc1 | 2 | 23 | -2 | 13 | 18 | 6
CN1/C(=C\C(=O)c2cccnc2)C(C)(C)c2ccccc21 | -26 | -63 | -8 | -1 | -23 | -56
